# Laboratory results taken from the supplement of paper PMC8728848.
# About 410 targets per protein were measured; listed, in parts, are those with the strongest signals and a random draw of the rest.
# B1: Mg1lysM (Mycosphaerella graminicola) (protein)
# chain: QRNPITITPQFDCGATNSQQYVARSGDTLTKIAQEIYHDVVGVCDIARANNLADPNRIDAGTPYTIPINCQTYDRNSCL
# Assays:
# Assay in all cases: glycan array binding signal (z-score within array); higher = stronger binding
# Details in all cases: glycan notation: IUPAC condensed, linker removed
# [1] = molecular target: Fuc(a1-2)Gal(b1-3)GlcNAc(b1-3)Gal(b1-4)Glc
# Outline: (§1)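 The Consortium for Functional Glycomics database supplied 3228 glycan arrays, of which those lacking an available protein sequence were dropped. The binding signal, a within-array Z-score, was averaged across arrays of the same protein sequence and across linkers. Negative scores can be read as non-binding.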
# [2] = molecular target: Fuc(a1-2)Gal(b1-3)[Fuc(a1-4)]GlcNAc(b1-3)[Gal(b1-4)GlcNAc(b1-6)]Gal(b1-4)Glc
# Outline: as §1
# [3] = molecular target: Fuc(a1-2)Gal(b1-4)Glc
# Outline: as §1
# [4] = molecular target: Fuc(a1-2)Gal(b1-4)GlcNAc(b1-3)Gal(b1-4)GlcNAc(b1-2)Man(a1-3)[Fuc(a1-2)Gal(b1-4)GlcNAc(b1-3)Gal(b1-4)GlcNAc(b1-2)Man(a1-6)]Man(b1-4)GlcNAc(b1-4)GlcNAc
# Outline: as §1
# [5] = molecular target: Fuc(a1-2)Gal(b1-4)[Fuc(a1-3)]GlcNAc(b1-2)Man(a1-3)[Fuc(a1-2)Gal(b1-4)[Fuc(a1-3)]GlcNAc(b1-2)Man(a1-6)]Man(b1-4)GlcNAc(b1-4)[Fuc(a1-6)]GlcNAc
# Outline: as §1
# [6] = molecular target: Fuc(a1-2)Gal3S(b1-4)GlcNAc
# Outline: as §1
# [7] = molecular target: Fuc(a1-2)[GalNAc(a1-3)]Gal(b1-4)GlcNAc(b1-2)Man(a1-3)[Fuc(a1-2)[GalNAc(a1-3)]Gal(b1-4)GlcNAc(b1-2)Man(a1-6)]Man(b1-4)GlcNAc(b1-4)[Fuc(a1-6)]GlcNAc
# Outline: as §1
# [8] = molecular target: Fuc(a1-3)[Gal3S(b1-4)]GlcNAc
# Outline: as §1
# [9] = molecular target: Fuc(a1-4)GlcNAc
# Outline: as §1
# [10] = molecular target: Gal(a1-3)Gal
# Outline: as §1
# [11] = molecular target: Gal(a1-3)Gal(b1-3)[Fuc(a1-4)]GlcNAc(b1-2)Man(a1-3)[Gal(a1-3)Gal(b1-3)[Fuc(a1-4)]GlcNAc(b1-2)Man(a1-6)]Man(b1-4)GlcNAc(b1-4)GlcNAc
# Outline: as §1
# [12] = molecular target: Gal(a1-4)Gal(b1-4)GlcNAc(b1-2)Man(a1-3)[Gal(a1-4)Gal(b1-4)GlcNAc(b1-2)Man(a1-6)]Man(b1-4)GlcNAc(b1-4)GlcNAc
# Outline: as §1
# [13] = molecular target: Gal(a1-6)Glc
# Outline: as §1
# [14] = molecular target: Gal(b1-3)Gal
# Outline: as §1
# [15] = molecular target: Gal(b1-3)GlcNAc(b1-2)Man(a1-3)[GlcNAc(b1-4)][Gal(b1-3)GlcNAc(b1-2)Man(a1-6)]Man(b1-4)GlcNAc(b1-4)GlcNAc
# Outline: as §1
# [16] = molecular target: Gal(b1-3)GlcNAc(b1-3)Gal(b1-4)GlcNAc(b1-2)[Gal(b1-3)GlcNAc(b1-3)Gal(b1-4)GlcNAc(b1-6)]Man(a1-6)[Gal(b1-3)GlcNAc(b1-3)Gal(b1-4)GlcNAc(b1-2)Man(a1-3)]Man(b1-4)GlcNAc(b1-4)[Fuc(a1-6)]GlcNAc
# Outline: as §1
# [17] = molecular target: Gal(b1-3)GlcNAc(b1-6)[Gal(b1-3)]GalNAc
# Outline: as §1
# [18] = molecular target: Gal(b1-4)GlcNAc(b1-2)Man(a1-6)Man(b1-4)GlcNAc(b1-4)GlcNAc
# Outline: as §1
# [19] = molecular target: Gal6S(b1-4)GlcNAc
# Outline: as §1
# [20] = molecular target: GalNAc(a1-3)GalNAc
# Outline: as §1
# [21] = molecular target: GalNAc3S(b1-4)[Fuc(a1-3)]GlcNAc
# Outline: as §1
# [22] = molecular target: Glc(a1-4)Glc(a1-4)Glc(a1-4)Glc
# Outline: as §1
# [23] = molecular target: GlcA(b1-6)Gal
# Outline: as §1
# [24] = molecular target: GlcNAc(a1-4)Gal(b1-4)GlcNAc(b1-3)Gal(b1-4)Glc
# Outline: as §1
# [25] = molecular target: GlcNAc(b1-2)Man(a1-3)[GlcNAc(b1-2)Man(a1-6)]Man(b1-4)GlcNAc(b1-4)GlcNAc
# Outline: as §1
# [26] = molecular target: GlcNAc(b1-2)[GlcNAc(b1-4)]Man(a1-3)[GlcNAc(b1-4)][GlcNAc(b1-2)[GlcNAc(b1-6)]Man(a1-6)]Man(b1-4)GlcNAc(b1-4)[Fuc(a1-6)]GlcNAc
# Outline: as §1
# [27] = molecular target: GlcNAc(b1-3)Gal(b1-4)GlcNAc(b1-2)[GlcNAc(b1-3)Gal(b1-4)GlcNAc(b1-6)]Man(a1-6)[GlcNAc(b1-3)Gal(b1-4)GlcNAc(b1-2)Man(a1-3)]Man(b1-4)GlcNAc(b1-4)GlcNAc
# Outline: as §1
# [28] = molecular target: GlcNAc(b1-3)Gal(b1-4)GlcNAc(b1-3)Gal(b1-4)GlcNAc(b1-3)Gal(b1-4)GlcNAc(b1-2)Man(a1-3)[GlcNAc(b1-3)Gal(b1-4)GlcNAc(b1-3)Gal(b1-4)GlcNAc(b1-3)Gal(b1-4)GlcNAc(b1-2)Man(a1-6)]Man(b1-4)GlcNAc(b1-4)[Fuc(a1-6)]GlcNAc
# Outline: as §1
# [29] = molecular target: GlcNAc(b1-3)Man
# Outline: as §1
# [30] = molecular target: GlcNAc(b1-4)GlcNAc(b1-4)GlcNAc
# Outline: as §1
# [31] = molecular target: GlcNAc(b1-4)GlcNAc(b1-4)GlcNAc(b1-4)GlcNAc(b1-4)GlcNAc
# Outline: as §1
# [32] = molecular target: GlcNAc(b1-4)GlcNAc(b1-4)GlcNAc(b1-4)GlcNAc(b1-4)GlcNAc(b1-4)GlcNAc
# Outline: as §1
# [33] = molecular target: Kdn(a2-3)Gal(b1-4)[Fuc(a1-3)]GlcNAc
# Outline: as §1
# [34] = molecular target: Neu5Ac(a2-3)Gal(b1-3)GlcNAc(b1-2)Man(a1-3)[GlcNAc(b1-4)][Neu5Ac(a2-3)Gal(b1-3)GlcNAc(b1-2)Man(a1-6)]Man(b1-4)GlcNAc(b1-4)GlcNAc
# Outline: as §1
# [35] = molecular target: Neu5Ac(a2-3)Gal(b1-3)GlcNAc(b1-2)[Neu5Ac(a2-3)Gal(b1-3)GlcNAc(b1-4)]Man(a1-6)[Neu5Ac(a2-3)Gal(b1-3)GlcNAc(b1-2)Man(a1-3)]Man(b1-4)GlcNAc(b1-4)GlcNAc
# Outline: as §1
# [36] = molecular target: Neu5Ac(a2-3)Gal(b1-3)[Fuc(a1-4)]GlcNAc
# Outline: as §1
# [37] = molecular target: Neu5Ac(a2-3)Gal(b1-4)GlcNAc(b1-2)Man(a1-3)[GlcNAc(b1-4)][Neu5Ac(a2-3)Gal(b1-4)GlcNAc(b1-2)Man(a1-6)]Man(b1-4)GlcNAc(b1-4)GlcNAc
# Outline: as §1
# [38] = molecular target: Neu5Ac(a2-3)Gal(b1-4)GlcNAc(b1-6)[Neu5Ac(a2-3)Gal(b1-3)]GalNAc
# Outline: as §1
# [39] = molecular target: Neu5Ac(a2-3)Gal(b1-4)GlcNAc6S
# Outline: as §1
# [40] = molecular target: Neu5Ac(a2-6)Gal(b1-4)GlcNAc(b1-2)Man(a1-3)[GlcNAc(b1-2)Man(a1-6)]Man(b1-4)GlcNAc(b1-4)GlcNAc
# Outline: as §1
# [41] = molecular target: Neu5Ac(a2-6)Gal(b1-4)GlcNAc(b1-3)Gal(b1-4)GlcNAc(b1-3)GalNAc
# Outline: as §1
# [42] = molecular target: Neu5Ac(a2-6)Gal(b1-4)GlcNAc(b1-3)GalNAc
# Outline: as §1
# [43] = molecular target: Neu5Ac(a2-6)GalNAc(b1-4)GlcNAc
# Outline: as §1
# [44] = molecular target: Neu5Ac(a2-6)GlcNAc(b1-4)GlcNAc(b1-4)GlcNAc
# Outline: as §1
# [45] = molecular target: Neu5Ac(b2-6)GalNAc
# Outline: as §1
# [46] = molecular target: Neu5Gc(a2-3)Gal(b1-3)GlcNAc
# Outline: as §1
# [47] = molecular target: Neu5Gc(a2-8)Neu5Gc(a2-6)Gal(b1-4)GlcNAc
# Outline: as §1
binder,measurement,setting,value
B1,glycan array binding signal (z-score),[1],-0.073
same,glycan array binding signal (z-score),[2],-0.074
same,glycan array binding signal (z-score),[3],-0.06
same,glycan array binding signal (z-score),[4],-0.081
same,glycan array binding signal (z-score),[5],0.076
same,glycan array binding signal (z-score),[6],-0.038
same,glycan array binding signal (z-score),[7],-0.079
same,glycan array binding signal (z-score),[8],-0.075
same,glycan array binding signal (z-score),[9],-0.078
same,glycan array binding signal (z-score),[10],-0.086
same,glycan array binding signal (z-score),[11],-0.048
same,glycan array binding signal (z-score),[12],-0.061
same,glycan array binding signal (z-score),[13],-0.075
same,glycan array binding signal (z-score),[14],-0.061
same,glycan array binding signal (z-score),[15],0.125
same,glycan array binding signal (z-score),[16],0.02
same,glycan array binding signal (z-score),[17],-0.054
same,glycan array binding signal (z-score),[18],-0.083
same,glycan array binding signal (z-score),[19],-0.051
same,glycan array binding signal (z-score),[20],0.308
same,glycan array binding signal (z-score),[21],0.01
same,glycan array binding signal (z-score),[22],-0.073
same,glycan array binding signal (z-score),[23],-0.062
same,glycan array binding signal (z-score),[24],-0.084
same,glycan array binding signal (z-score),[25],-0.057
same,glycan array binding signal (z-score),[26],-0.071
same,glycan array binding signal (z-score),[27],-0.06
same,glycan array binding signal (z-score),[28],-0.081
same,glycan array binding signal (z-score),[29],-0.057
same,glycan array binding signal (z-score),[30],16.5
same,glycan array binding signal (z-score),[31],11.9
same,glycan array binding signal (z-score),[32],7.47
same,glycan array binding signal (z-score),[33],-0.081
same,glycan array binding signal (z-score),[34],-0.076
same,glycan array binding signal (z-score),[35],0.149
same,glycan array binding signal (z-score),[36],-0.096
same,glycan array binding signal (z-score),[37],-0.076
same,glycan array binding signal (z-score),[38],-0.062
same,glycan array binding signal (z-score),[39],-0.075
same,glycan array binding signal (z-score),[40],-0.054
same,glycan array binding signal (z-score),[41],-0.091
same,glycan array binding signal (z-score),[42],-0.076
same,glycan array binding signal (z-score),[43],0.004
same,glycan array binding signal (z-score),[44],4.06
same,glycan array binding signal (z-score),[45],-0.076
same,glycan array binding signal (z-score),[46],-0.04
same,glycan array binding signal (z-score),[47],-0.072
